# Laboratory results taken from PubChem BioAssay (NCI).
# This is part of a sample that, as a whole, favours compounds with a hit. Of some 83,000 tested, about 20% had one in any assay.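 Treatment: one concentration, 48 hours, 96-well format. Scoring: percent growth, with anything below 10 considered active.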 Unmarked numbers belong to inactive results. Calls of active or inactive are those of the source.
# System: HT29 colon
# Experiment: NCI-60 one-dose screen, 48 h (100 = growth as untreated, 0 = no growth, -100 = all killed)
# Conditions: 10 µM unless noted
row,Compound,growth
1,COC(=O)CCSC1=C(C)C(=O)c2ccccc2C1=O,110%
2,CCc1cc(OC(=O)N2CCC(N3CCCCC3)CC2)ccc1Nc1cc(-c2ccc(-n3cccn3)cc2)[nH]n1,-19.3% (active)
3,O=C(Nc1cc(C(F)(F)F)cc(C(F)(F)F)c1)Nc1ccc2oc(=O)ccc2c1,10.5%
4,Cc1ccc2c(n1)C(=O)C(Cl)=C(Nc1ccc(C(=O)OC(C)(C)C)cc1)C2=O,100% [9.25 µM]
5,Cc1cc(=O)[nH]c(O)c1C#N,110%
6,CCN(CC)S(=O)(=O)c1ccc(-c2nc(C(Cl)Cl)nc3cc(C)nn23)cc1,5.07% (active)
7,CNC(=O)Nc1ccc(Nc2cc(-c3ccc(-n4cccn4)cc3)[nH]n2)c(C)c1,120%

# System: SNB-75 CNS
# Experiment: as above
# Conditions: 10 µM unless noted
row,Compound,growth
1,CNc1sc(S(=O)(=O)NC)nc1S(=O)(=O)c1ccc(C)cc1,88.3%
2,COc1cccc(N2CCN(C3=C(Cl)C(=O)c4ncccc4C3=O)CC2)c1,85.1%
3,O=C1[C@@H]2Cc3c([nH]c4ccccc34)[C@@H](c3ccc(Cl)cc3)N2C(=O)CN1C1CCN(Cc2ccccc2)CC1,29%
4,CC(=O)OCCCCN1C=C/C(=C\C(=O)n2ccc3ccccc32)c2ccccc21,100%
5,CN1CCN(c2ccc(Nc3nc(NCCNS(=O)(=O)c4ccc5ccccc5c4)c4sccc4n3)cc2)CC1,78%
6,CC1=C(C)C(=O)C(Nc2ccc3c(c2)OCCO3)=C(Br)C1=O,83.7%
7,C=C(C)[C@@H]1CC[C@]2(C(=O)NC3CCCCC3)CC[C@]3(C)[C@H](CC[C@@H]4[C@@]5(C)CC[C@H](N)C(C)(C)[C@@H]5CC[C@]43C)[C@@H]12,83.9%
8,CCOC(=O)c1c(NC(=O)c2ccc(C(F)(F)F)cc2)sc2c3c(ccc12)OCN(C)C3,69.7%
9,C#CCN(C)CCCOc1ccc(NCc2ccc(/C=C/C(=O)NO)cc2)cc1Cl,9.93% (active)
10,COc1cc(/C=N\NC(=O)c2ccc3nc(-c4ccc(Br)cc4)[nH]c3c2)cc(OC)c1OC,57.1%
11,C=C1CCc2nc(SCC(=O)O)ccc2N1,85.1%
12,CN1CCC[C@]2(C)[C@H]3CC[C@@H]4[C@@H]5[C@H]6OC[C@@]5(CCC6(C)C)CC[C@@]4(C)[C@]3(C)CC[C@H]2C1(C)C,89.1%
13,C=C(C=O)[C@@H]1CC[C@]2(C(=O)O)CC[C@]3(C)C(CC[C@@H]4[C@@](C)(CCC#N)[C@H](C(=C)C=O)CC[C@]43C)[C@@H]12 (some centres not stated),59%
14,NCCNC(=O)c1cccc(COc2ccccc2NC(=O)c2cc(Cl)c(Cl)[nH]2)c1,72.5%
15,COc1ccc(C2c3[nH]c4ccc(Cl)cc4c3CCN2c2oc(CO)nc2C#N)cc1 (configuration not stated),46.5%
16,CN(C)c1ccc(-c2cc(-c3c[nH]c4ccccc34)nc(N)c2C#N)cc1,21.1%
17,COc1ccccc1/C=C1\Oc2ccc(O)c(O)c2C1=O,82.6%
18,CCCCCc1ccc(S(=O)(=O)Nc2cc(-c3csc(N)n3)ccc2OC)cc1,103%
19,O=C(O)c1ccc(-n2c(=O)n(-c3cccc(C(F)(F)F)c3)c(=O)c3cc(-c4ccc(F)cc4F)ccc32)cc1,-12.1% (active)
20,Nn1c(=O)n(-c2cccc(C(F)(F)F)c2)c(=O)c2cc(-c3ccc(F)cc3F)ccc21,-16.5% (active)

row,Compound,growth
1,CCCCN1C(=O)/C(=c2\sc3n(c2=O)C2C(NN=3)N(CC)C(=O)N2CC)c2cc(C)ccc21 (configuration not stated),87.9%
2,CC(C)[C@H]1c2[nH]c3ccccc3c2C[C@H]2C(=O)N(CCCCCCC(=O)NO)CC(=O)N12,62.9%
3,O=C(N/N=C\c1ccc(F)cc1)c1ccc2nc(-c3ccc(Br)cc3)[nH]c2c1,53.7%
4,NC1[C@H]2CN(c3cnc(C(=O)Nc4cc(F)cc5cccnc45)cn3)C[C@@H]12 (some centres not stated),56.7%
5,Cc1ccsc1[C@H]1c2[nH]c3ccccc3c2C[C@H]2C(=O)N(CCCCCCC(=O)NO)CC(=O)N12,51.8%
6,CC(=O)N(O)CCCCCNC(=O)CCC(=O)N(O)CCCCCNC(=O)CCC(=O)N(O)CCCCCN(CCCCCCCCCC[P+](c1ccccc1)(c1ccccc1)c1ccccc1)CCCCCCCCCC[P+](c1ccccc1)(c1ccccc1)c1ccccc1,-11% (active)
7,O=c1nc(Nc2ccc([N+](=O)[O-])cc2O)sc2ccccc12,-11.7% (active)
8,Cc1cc2nc(C(Cl)Cl)nc(-c3ccc(S(=O)(=O)N(C)C)cc3)n2n1,55.5%
9,C/C(CC1(O)C(=O)Nc2ccccc21)=N\O (configuration not stated),92.4%
10,C[C@]12CC[C@H]3[C@@H](CC=C4C[C@@H](O)CC[C@@]43C)[C@@H]1CC[C@@H]2[C@](C)(O)CCc1cccnc1,62%
11,O=C(CSc1nnc(-c2cccs2)n1-c1ccccc1)Nc1ccccc1F,84.4%
12,CC(=C(c1ccc(OCCCN(C)C)cc1)c1ccc(OCCCN(C)C)cc1)c1ccc(Cl)cc1,75.8%
13,O=C(CSc1nc2ccccc2c(=O)n1-c1ccc(Cl)c(Cl)c1)Nc1ccc(S(=O)(=O)Nc2ccc(Cl)nn2)cc1,68.8%
14,COC(=O)CCSC1=C(C)C(=O)c2ccccc2C1=O,89.6%
15,CCc1cc(OC(=O)N2CCC(N3CCCCC3)CC2)ccc1Nc1cc(-c2ccc(-n3cccn3)cc2)[nH]n1,97.3%
16,O=C(Nc1cc(C(F)(F)F)cc(C(F)(F)F)c1)Nc1ccc2oc(=O)ccc2c1,15.1%
17,Cc1ccc2c(n1)C(=O)C(Cl)=C(Nc1ccc(C(=O)OC(C)(C)C)cc1)C2=O,83.8% [9.25 µM]
18,Cc1cc(=O)[nH]c(O)c1C#N,87%
19,CCN(CC)S(=O)(=O)c1ccc(-c2nc(C(Cl)Cl)nc3cc(C)nn23)cc1,46.7%
20,CNC(=O)Nc1ccc(Nc2cc(-c3ccc(-n4cccn4)cc3)[nH]n2)c(C)c1,123%
